# Screening data (PubChem)
# PrP UTR inh = suppresses PrP 5' UTR mRNA reporter expression; AID 488862; cell-based PrP 5' UTR mRNA reporter, plate reader; inhibition, % (concentration not given with the values); hit rate 0.35% among 340,000; in the data active means inhibition above about 52%; further: 0 = median of the neutral control wells
# PfHsp40 yeast = rescue of PfHsp40-mediated yeast toxicity; AID 504582; growth rescue, % at 12.5 µM; S. cerevisiae expressing PfHsp40, growth rescue, ATP luminescence; hit rate 0.68% among 340,000; in the data active means growth rescue above about 28%, passing the limit was not always enough;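 further: yeast W303a lacking pdr1 and pdr3 grown in galactose medium; growth measured after three days at 30 °C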
# TcdB GH inh = blocks C. difficile toxin B glycohydrolase activity | P18177 | TcdB glycohydrolase enzymatic assay, plate reader | inhibition, % at 9.99 µM | hit rate 0.24% among 350,000; in the data active means inhibition above about 10%
# Mtb BioA inh = inhibitors of Mycobacterium tuberculosis BioA enzyme; purified M. tuberculosis BioA enzyme, plate reader; inhibition, % at 9.99 µM; hit rate 0.096% among 360,000; AID 602481; in the data active means inhibition above about 40%
# FadD28 FP inh = M. tuberculosis FadD28 bisubstrate binding inhibition | FadD28 bisubstrate probe binding, fluorescence polarization | inhibition, % at 12.5 µM | hit rate 0.22% among 360,000; in the data active means inhibition above about 8.5%, passing the limit was not always enough
# Active calls of the source: *; ? = inconclusive; . = no result given. The list is not random: actives were taken first. Their share in the collection is about 1.1%.
SMILES,PrP UTR inh,PfHsp40 yeast,TcdB GH inh,Mtb BioA inh,FadD28 FP inh
O=C(O)CCN1C(=O)/C(=C\c2ccc(-c3nc4ccccc4s3)o2)SC1=S,-21.6,-0.7,.,-2.1,20.3*
Cc1csc2nc(CNS(=O)(=O)c3ccc4c(c3)OCCO4)cn12,-15.2,63.0*,1.4,-1.2,-2.0
CN1C(=O)c2cc(NC(=O)c3cnccn3)ccc2OC[C@@H]2O[C@@H](CC(=O)O)CC[C@H]21,.,.,-0.2,9.6,.
COc1ccc(NC(=O)N(C)C[C@H]2OCCCC[C@H](C)Oc3ccc(NS(=O)(=O)c4ccc(OC)cc4)cc3C(=O)N([C@H](C)CO)C[C@@H]2C)cc1,.,.,.,0.7,.
COc1cc(/C=N/NC(=O)c2c(C)nc3ccc(Cl)cn23)cc(OC)c1OC,-6.6,0.0,13.3*,-2.1,-0.7
COC(=O)c1ccccc1NC1=C/C(=N\S(=O)(=O)c2ccc(C(=O)O)cc2)c2ccccc2C1=O,-8.3,17.1,.,2.4,24.1*
COc1ccccc1NS(=O)(=O)c1cc(NC(=O)Nc2ccccc2)ccc1N1CCCCC1,-39.5,45.8*,-2.1,-0.1,-1.5
CCCN(C)C[C@@H]1Oc2ncc(C#CCC(C)C)cc2C(=O)N([C@@H](C)CO)C[C@H]1C,.,.,-0.6,0.8,.
CC(NNC(=S)N1CCN(c2ccccn2)CC1)c1nccc2ccccc12 (centres undefined),32.5,148.6*,-0.4,.,-3.8
CN(C)C(=O)C[C@H]1C[C@H]2c3cc(NC(=O)c4ccc5c(c4)OCO5)ccc3O[C@H]2[C@H](CO)O1,.,.,0.7,1.1,.
COc1ccc(Br)cc1/C=N/Nc1cccc(C(=O)O)c1,-34.5,-0.2,-2.0,.,5.4
O=C(OCC(=O)N1CCc2ccccc21)c1ccccn1,-15.9,-1.1,1.0,.,-4.4
O=c1[nH]c2cc(O)ccc2c2ccccc12,.,.,10.3*,0.5,-3.9
C/C=C/c1ccc([C@H]2[C@H](CO)N3CCCCN(C(=O)Nc4cc(F)ccc4F)C[C@@H]23)cc1,.,.,-0.7,-2.5,.
O=C(N/N=C/c1cc(Br)cc(Cl)c1O)c1ccc2c(c1)OCO2,12.9,257.3*,2.2,-2.2,-1.6
COC(=O)c1[nH]c2c(c1C)C(=O)CC(c1ccc(OC)c(OC)c1)C2 (centres undefined),5.5,-0.3,0.8,6.4,.
Cc1cccc(NC(=O)NNC(=O)c2ccc3ccccc3c2O)c1,-29.7,58.3*,0.3,-1.4,8.5*
Cc1ccc2cc(CN(Cc3cccs3)Cc3nnnn3CC3CCCO3)c(=O)[nH]c2c1C (centres undefined),-4.6,73.0*,.,-0.3,1.0
O=C(N/N=C/c1cc(Cl)ccc1O)c1ccccc1Br,3.5,107.7*,-0.7,.,-5.1
Cc1ccc(S(=O)(=O)N2CC[C@H]3[C@@H](CO)N(C)c4ccc(-c5ccc(C#N)cc5)cc4[C@H]32)cc1,.,.,-1.0,4.4,.
CCNC(=O)C[C@H]1CC[C@H]2[C@H](COc3ccc(NC(=O)c4ccc5c(c4)OCO5)cc3C(=O)N2C)O1,.,.,-0.3,0.5,.
C[C@H](CO)N1C[C@H](C)[C@H](CN(C)Cc2ccc(C(=O)O)cc2)Oc2ccc(NS(=O)(=O)c3cccs3)cc2C1=O,.,.,-0.9,-0.2,.
CCCCCCC(N)CC(=O)O (centres undefined),5.1,-1.5,.,-4.8,-0.3
Cc1cccc(Nc2nnc(-c3ccc(C(=O)N4C[C@H]5C[C@H](C4)c4cccc(=O)n4C5)cc3)c3ccccc23)c1,-15.9,84.4*,.,4.1,-5.4
S=C(NCc1ccccc1)Nc1ccc(Cl)cc1,-15.5,0.6,0.6,.,-3.8
SMILES,PrP UTR inh,PfHsp40 yeast,TcdB GH inh,Mtb BioA inh,FadD28 FP inh
CCCNC(=O)N1CC2(C1)[C@@H](c1ccccc1)[C@H](CO)N2CC1CC1,.,.,-1.3,.,.
CN1C(=O)c2cc(NC(=O)Nc3ccccc3Cl)ccc2OC[C@H]2O[C@@H](CC(=O)NCCCN3CCOCC3)CC[C@H]21,.,.,10.5*,1.6,.
COc1cccc(C(=O)Nc2ccc3c(c2)C(=O)N(C)[C@@H]2CC[C@H](CC(=O)NCCCN4CCOCC4)O[C@@H]2CO3)c1,.,.,12.4*,-1.2,.
CCCNC(=O)c1ccc2c(=O)c(O)c(-c3ccc(F)cc3)[nH]c2c1,-3.7,199.5*,.,-0.9,-1.8
Nc1ccc2c(c1)-c1ccccc1S(=O)(=O)N2,-8.4,-0.9,.,.,25.4*
O=c1ccc2[n+]([O-])c3ccc(O)cc3oc-2c1,-31.5,-1.1,-2.8,.,98.1*
O=C(/C=C/c1ccco1)NC(=S)Nc1ccccc1N1CCCC1,-4.1,58.9*,.,.,-1.0
COC(=O)C[C@H]1CC[C@H]2[C@H](COc3ccc(NC(=O)Nc4ccc(C)cc4)cc3C(=O)N2C)O1,.,.,.,2.2,.
Cc1noc2ncnc(SCc3ccc(C(F)(F)F)cc3)c12,-27.0,?,0.9,0.6,-2.0
C[C@@H]1CN([C@@H](C)CO)S(=O)(=O)c2ccc(C#CC3CC3)cc2O[C@@H]1CN(C)C(=O)CN(C)C,.,.,0.9,-0.8,.
CCC(=O)N1[C@H](CO)[C@H](c2ccc(C3=CCCC3)cc2)[C@H]1CNC1CCCC1,.,.,-1.0,.,.
